Where “and” joins values, the source holds several entries; their conditions need not be identical. Equal values may be shown once. Records with an inconclusive call do not appear. Calls of active or inactive are those of the source. How the source made its calls, unless noted: active means hit-call score of the fitted dose curve at least 0.9, where 1 is the maximum; inconclusive means response in the unintended direction; inactive means score below 0.9.
Experiments:
[1] = TOX21_p53_BLA_p5_viability: Viability Assessment in the Tox21 HCT-116 p53 Agonism Beta-lactamase Assay, Phase 5 (AID 2283600)
Method in brief: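 Counter-readout for cytotoxicity: ATP-dependent luminescence from CellTiter-Glo, read in the beta-lactamase wells after 30 min at RT, following a 16 h compound exposure at 37C.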

[2] = target: Cellular tumor antigen p53 (Homo sapiens) (UniProt P04637); experiment: TOX21_p53_BLA_p4_ratio: Tox21 HCT-116 p53 Agonism Beta-lactamase Assay, Ratio, Phase 4 (AID 2283601)
Method in brief: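 HCT116 cells carrying an inducible beta-lactamase reporter were plated at 4000 cells/well, rested 5 h, then exposed to compounds in DMSO (217-fold dilution) for 16 h at 37C. CCF4-AM substrate was loaded 2 h at room temperature; 460/530 nm emission ratio scored gain-of-signal versus DMSO.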

[3] = Tanguay_ZF_120hpf_MORT_legacy: (Legacy) Oregon State University Tanguay Lab 120 Hour Post-fertilization zebrafish Assay for Mortality (AID 2283633);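 on AC50: fitted as increase in binary mortality versus DMSO negative control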
Method in brief: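 Mortality endpoint from a multiplexed whole-embryo zebrafish screen. Dechorionated wild-type embryos received compound at 6 hpf and remained under static exposure at 28C until 120 hpf, with death noted as a present/absent call.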

[4] = Tanguay_ZF_120hpf_YSE_legacy: (Legacy) Oregon State University Tanguay Lab 120 Hour Post-fertilization zebrafish Assay for Yolk Sac Edema (AID 2283634);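 on AC50: actives raise the incidence of yolk sac edema above the DMSO baseline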
Method in brief: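 Readout: presence or absence of yolk sac edema at 120 hpf, fitted upward against DMSO controls. Exposure ran statically from 6 hpf in dechorionated embryos kept at 28C.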

[5] = Tanguay_ZF_120hpf_AXIS_legacy: (Legacy) Oregon State University Tanguay Lab 120 Hour Post-fertilization zebrafish Assay for Body Axis Malformation (AID 2283635);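 on AC50: potency for an increased fraction of larvae scored with body axis malformation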
Method in brief: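 Static 6–120 hpf chemical exposure of dechorionated wild-type 5D zebrafish, one per well at 28C; morphology endpoint scored binary at 120 hpf relative to DMSO control.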

[6] = Tanguay_ZF_120hpf_EYE_legacy: (Legacy) Oregon State University Tanguay Lab 120 Hour Post-fertilization zebrafish Assay for Eye Malformation (AID 2283636);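 further: binary presence or absence of eye malformation scored by brightfield in 120 hpf larvae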
Method in brief: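 Dechorionated wild-type Tropical 5D zebrafish embryos were exposed statically from 6 hpf, one per well, to 120 hpf at 28C in sealed, foil-covered plates with 0.64% DMSO. Eye malformation was scored present/absent by brightfield microscopy against DMSO controls.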

[7] = Tanguay_ZF_120hpf_SNOU_legacy: (Legacy) Oregon State University Tanguay Lab 120 Hour Post-fertilization zebrafish Assay for Snout Malformation (AID 2283637)
Method in brief: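 Tropical 5D wild-type zebrafish embryos, dechorionated with pronase at 4 hpf, were exposed singly from 6 hpf to 120 hpf statically at 28C in 0.64% DMSO. Snout malformation was scored present/absent by brightfield microscopy, fitted against DMSO.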

[8] = Tanguay_ZF_120hpf_OTIC_legacy: (Legacy) Oregon State University Tanguay Lab 120 Hour Post-fertilization zebrafish Assay for Otic Vesicle Malformation (AID 2283639)
Method in brief: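 Otic vesicle malformation is read as a yes/no morphology call at 120 hpf. Exposure is static at 28C with 0.64% (vol/vol) DMSO; embryos that die are excluded from non-mortality endpoints.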

[9] = Tanguay_ZF_120hpf_BRAI_legacy: (Legacy) Oregon State University Tanguay Lab 120 Hour Post-fertilization zebrafish Assay for Brain Malformation (AID 2283641)
Method in brief: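 Brain malformation in Tropical 5D zebrafish was recorded as a binary endpoint after static compound exposure from early development to 120 hpf at 28C. Activity was analysed against DMSO as negative control.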

[10] = Tanguay_ZF_120hpf_SOMI_legacy: (Legacy) Oregon State University Tanguay Lab 120 Hour Post-fertilization zebrafish Assay for Somite Malformation (AID 2283647)
Method in brief: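 5D WT zebrafish; chorion removed 4 hpf; 1 embryo/well from 6 hpf; static exposure to 120 hpf, 28C, 0.64% DMSO final. Endpoint: somite malformation, binary, brightfield. Mortality excluded.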

[11] = target: Cellular tumor antigen p53 (Homo sapiens) (UniProt P04637); experiment: TOX21_p53_BLA_p5_ratio: Tox21 HCT-116 p53 Agonism Beta-lactamase Assay, Ratio, Phase 5 (AID 2283599)
Method in brief: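 HCT-116 cells carrying a p53-inducible beta-lactamase reporter were seeded at 4000 cells/well and dosed after 5 h with compound in DMSO (217-fold dilution). After 16 h at 37C, CCF4-AM substrate was added for 2 h, and the 460/530 nm emission ratio was scored as gain-of-signal versus DMSO.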

[12] = Tanguay_ZF_120hpf_JAW_legacy: (Legacy) Oregon State University Tanguay Lab 120 Hour Post-fertilization zebrafish Assay for Jaw Malformation (AID 2283638)
Method in brief: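 Static waterborne exposure of dechorionated wild-type (Tropical 5D) zebrafish from 6 to 120 hpf at 28C, 0.64% DMSO vehicle; 5uM trimethyltin chloride served as positive control. Jaw morphology recorded as binary at 120 hpf.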

[13] = Tanguay_ZF_120hpf_CFIN_legacy: (Legacy) Oregon State University Tanguay Lab 120 Hour Post-fertilization zebrafish Assay for Caudal Fin Malformation (AID 2283649)
Method in brief: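 Embryos were collected from Tropical 5D wild-type adults and dechorionated at 4 hpf. At 6 hpf each was exposed, one per well, at 0.64% DMSO and 28C. At 120 hpf fin morphology was scored; dead embryos were excluded.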

[14] = Tanguay_ZF_120hpf_PIG_legacy: (Legacy) Oregon State University Tanguay Lab 120 Hour Post-fertilization zebrafish Assay for Pigmentation Malformation (AID 2283650)
Method in brief: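 Tropical 5D wild-type zebrafish embryos, dechorionated with pronase at 4 hpf, were exposed singly from 6 hpf to 120 hpf statically at 28C in sealed, dark plates with 0.64% DMSO; pigmentation scored present/absent by brightfield microscopy, fitted against DMSO.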

[15] = Tanguay_ZF_120hpf_CIRC_legacy: (Legacy) Oregon State University Tanguay Lab 120 Hour Post-fertilization zebrafish Assay for Circulatory Malformation (AID 2283651)
Method in brief: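 Using wild-type Tropical 5D zebrafish, we exposed dechorionated embryos from 6 to 120 hpf in embryo medium with 0.64% DMSO. Circulatory defects were scored as present or absent; 5uM trimethyltin chloride served as positive control.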

[16] = Tanguay_ZF_120hpf_SWIM_legacy: (Legacy) Oregon State University Tanguay Lab 120 Hour Post-fertilization zebrafish Assay for Swim Bladder Malformation (AID 2283654);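 further: swim bladder malformation in each larva scored yes or no under brightfield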
Method in brief: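 Dechorionated Tropical 5D wild-type embryos, placed singly from 6 hpf, were statically exposed at 28C to 120 hpf with 0.64% DMSO final; swim bladder malformation was scored present/absent by brightfield microscopy, gain of signal relative to DMSO controls.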

[17] = read-out: kallikrein-3 (KLK3), KLK3 (gene 354); experiment: LTEA_HepaRG_KLK3: Life Technologies and Expression Analysis (LTEA) Assay for kallikrein-3 (KLK3) using HepaRG (AID 2283652; active means hit-call score of the fitted dose curve at least 0.9, where 1 is the maximum; inactive means score below 0.9); conditions: mRNA level, 48 h; actives raise or lower the signal
Method in brief: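 Differentiated human HepaRG cells in serum-free induction medium exposed 48 h in duplicate, eight-point half-log series from 100 uM in 0.5% DMSO. KLK3 mRNA by qRT-PCR, normalised to ACTB, GAPDH, POLR2A; bidirectional fit versus DMSO.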

[18] = read-out: solute carrier (SLC22A6), SLC22A6 (gene 9356); experiment: LTEA_HepaRG_SLC22A6: Life Technologies and Expression Analysis (LTEA) Assay for solute carrier (SLC22A6) using HepaRG (AID 2283653; active means hit-call score of the fitted dose curve at least 0.9, where 1 is the maximum; inactive means score below 0.9); conditions: mRNA level, 48 h; actives raise or lower the signal
Method in brief: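 This endpoint tracks SLC22A6 mRNA induction or suppression in human HepaRG cultures after 48 h dosing, concentrations reaching 100 uM. Values derive from bidirectional fitting against DMSO controls.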

[19] = Tanguay_ZF_120hpf_PFIN_legacy: (Legacy) Oregon State University Tanguay Lab 120 Hour Post-fertilization zebrafish Assay for Pectoral Fin Malformation (AID 2283648);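 further: each larva judged yes or no for fin defect by brightfield with dead larvae skipped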
Method in brief: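 Tropical 5D wild-type embryos, dechorionated with pronase at 4 hpf, were placed singly in wells at 6 hpf and statically exposed until 120 hpf at 28C, sealed and dark, with 0.64% (vol/vol) final DMSO; pectoral fin malformation scored present/absent.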

[20] = Tanguay_ZF_120hpf_PE_legacy: (Legacy) Oregon State University Tanguay Lab 120 Hour Post-fertilization zebrafish Assay for Pericardial Edema (AID 2283640)
Method in brief: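 Read-out is the presence or absence of pericardial edema at 120 hpf under brightfield, with gain of signal fitted against DMSO controls. Larvae (5D wild-type) were statically exposed at 28C with 0.64% final DMSO.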

Measured: AC50

Chain of Cellular tumor antigen p53 (Homo sapiens) (P04637 whole entry, looked up): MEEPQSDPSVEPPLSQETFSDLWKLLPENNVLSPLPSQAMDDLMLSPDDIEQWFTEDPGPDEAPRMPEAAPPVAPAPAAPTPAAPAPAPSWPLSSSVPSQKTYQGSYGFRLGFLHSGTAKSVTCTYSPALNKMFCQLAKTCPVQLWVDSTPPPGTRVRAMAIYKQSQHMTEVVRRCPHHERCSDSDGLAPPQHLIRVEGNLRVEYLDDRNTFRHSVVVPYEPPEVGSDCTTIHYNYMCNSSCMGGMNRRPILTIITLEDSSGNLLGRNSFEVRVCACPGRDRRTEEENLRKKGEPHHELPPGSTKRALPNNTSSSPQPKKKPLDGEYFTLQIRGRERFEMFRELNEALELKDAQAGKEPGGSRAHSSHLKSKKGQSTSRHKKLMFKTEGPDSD

CCCCOC(=O)[C@@H](C)Oc1ccc(Oc2ccc(C(F)(F)F)cn2)cc1
inactive: [1] | [2] | [3] | [4] | [5] | [6] | [7] | [8] | [9] | [10]

CSC(=O)c1cccc2nnsc12
inactive: [11] | [2] | [3] | [4] | [5] | [6] | [7] | [12] | [9] | [10] | [13] | [14] | [15] | [16]

COC(=O)c1ccccc1C(=O)O
inactive: [1] | [3] | [4] | [5] | [7] | [12] | [9] | [10] | [13] | [14] | [15] | [17] | [18] | [16]

CCC(C)OC(=O)N1CCCCC1CCO (stereo unspecified)
inactive: [1] | [2] | [3] | [4] | [6] | [7] | [12] | [8] | [9] | [10] | [19] | [14] | [15] | [16]

CC(C)(C)[C@@H](O)[C@@H](Cc1ccc(Cl)cc1)n1cncn1
active: [4] 36.1 µM | [5] 40.9 µM | [7] 10.5 µM
inactive: [1] | [2] | [3] | [6] | [12] | [9] | [10] | [13] | [14] | [15] | [16]

CC1(C)C(C=C(Cl)Cl)C1C(=O)OCc1cccc(Oc2ccccc2)c1 (stereo unspecified)
inactive: [1] | [2] | [3] | [4] | [5] | [6] | [7] | [12] | [8] | [9] | [10] | [13] | [16]

CCCCOCCOCCOCc1cc2c(cc1CCC)OCO2
inactive: [6] | [12] | [8] | [9] | [10] | [14] | [15] | [17] | [18] | [16]
active: [3] 5.13 µM | [4] 28.3 µM | [5] 25.5 µM | [7] 7.01 µM | [13] 10.7 µM

CCOC(=O)C(C)Oc1ccc(Oc2cnc3cc(Cl)ccc3n2)cc1 (stereo unspecified)
inactive: [3] | [4] | [5] | [6] | [7] | [12] | [8] | [20] | [9] | [10] | [13] | [14] | [15] | [16]

OB(O)O
inactive: [11] | [2] | [3] | [4] | [5] | [6] | [7] | [12] | [9] | [10] | [19] | [13] | [14] | [15] | [16]

CCCN(CCC)C(=O)SCC
inactive: [1] | [2] | [3] | [4] | [5] | [7] | [12] | [20] | [9] | [10] | [13] | [14] | [16]

c1ccc2[nH]c(-c3cscn3)nc2c1
inactive: [3] | [4] | [5] | [6] | [7] | [12] | [8] | [9] | [19] | [14] | [15] | [16]

COC(=O)CSc1cc(N=c2sc(=O)n3n2CCCC3)c(F)cc1Cl
inactive: [1] | [3] | [4] | [6] | [7] | [12] | [9] | [14] | [15] | [16]

O=C(c1ccc(O)cc1O)c1ccc(O)cc1O
inactive: [2] | [3] | [4] | [5] | [6] | [7] | [12] | [8] | [9] | [10] | [13] | [15]
active: [11] 76.4 µM and 74.5 µM

COc1c(Cl)ccc(Cl)c1C(=O)O
inactive: [3] | [4] | [5] | [6] | [7] | [12] | [8] | [20] | [9] | [10] | [13] | [14] | [15]

COc1nc(C)nc(NC(=O)NS(=O)(=O)c2ccccc2OCCCl)n1
inactive: [11] | [2]

Source: PubChem BioAssay (EPA / NIEHS)
